Potency data for 40 molecules are collected here from PubChem BioAssay (Tox21).

Structures are written as SMILES. Values joined by “and” are separate entries in the source; they are usually repeats but may differ in a detail not shown here. Equal values may be shown once. Records with an inconclusive call do not appear. Where a call stands in place of a potency, no number is given. Active and inactive are the calls of the source. The call rests on the fitted dose curve; in most records, active means well fitted cell-killing curve with a large enough effect in the repeat runs; inconclusive means weak or mixed curves, or effect the other way; inactive means no such curve, though single readings can be large or run the other way.
Potency means the concentration at half of the fitted maximal effect.

The test is described as follows: qHTS assay to identify small molecule antagonists of the sonic hedgehog signaling (Shh) pathway - cell viability counter screen (AID 1259367). Further: nearly all actives have a fitted effect of over 55% in size. To be noted: NIH/3T3 Gli1-Luc viability, CellTiter-Fluor, 24 h; series mostly up to 92.4 µM. The source says:
National Center for Advancing Translational Sciences [NCATS]
NIH Chemical Genomics Center [NCGC]
U.S. Environmental Protection Agency [EPA]
National Institutes of Environmental Health Sciences [NIEHS]
National Toxicology Program [NTP]
U.S. Food and Drug Administration [FDA]
The sonic hedgehog (Shh) pathway is essential for normal embryonic development. Dysregulation of the Shh pathway can cause severe developmental defects in organs. Therefore chemicals that interfere with the pathway are potential developmental toxicants. A cell line designated 3T3Gli1-Luc (DMB/OARSA/CFSAN/FDA, Laurel, MD), a NIH/3T3 derived clone containing stably integrated Gli1-Luc reporter is used to detect chemical interference of the Shh pathway, by changes in the expression of the firefly Luc gene under the control of the Gli1 transcriptional response element. This cell line was used to screen Tox21 libraries for identifying and prioritizing the potential developmental toxicants that interfere Shh pathway. Conditioned medium-stimulated mode was used to screen for chemicals inhibiting Shh signaling. The cytotoxicity of the compounds was tested in parallel by measuring the cell viability using CellTiter-Fluor assay system (Promega, Madison, WI) in the same wells.
Tox21 Assay Protocol Summary:
3T3 Gli1-Luc cells were dispensed at 2,000 per well in 5uL of culture medium into white solid bottom 1536-well plates (Greiner Bio-One, Monroe, NC) using a Multidrop Combi (Thermo Scientific, Waltham, MA) dispenser. The assay plates were incubated at 37 C and 5% CO2 for 4hr, and then 23nL of compounds dissolved in DMSO and positive control were transferred using a Pintool station (Wako, San Diego, CA). The compound transfer was followed by the addition of 1ul conditioned medium or assay buffer using two separate tips of Flying Reagent Dispenser (FRD, Aurora Discovery, San Diego, CA). The assay plates were incubated at 37C and 5% CO2 for 24hr. For viability read, after 23hr of compound treatment, 1uL of CellTiter-Fluor reagent (Promega Corporation, Madison, WI) was added to each well of the assay plates using Flying Reagent Dispenser (FRD, Aurora Discovery, San Diego, CA) and incubated the assay plates at 37C for 1hr. The fluorescence signal was quantified using a ViewLux plate reader (Perkin Elmer, Shelton, CT).
In the case of `Cc1ccc(-n2[nH]c(C)c(N=Nc3cccc(-c4cccc(C(=O)O)c4)c3O)c2=O)cc1C`, the Potency result was “inactive”.
Consider `Clc1cccnc1`, for which the Potency entry is “inactive”.
Next, `CCCCCCCC(OC)OC`: “inactive”.
On to `CC(C)=CC1CC(C)CCO1` (stereo not given), for which the Potency entry was “inactive”.
Take `NC(=O)c1nc(-c2cccc(-c3cc(F)ccc3OCC(F)(F)C(F)(F)F)c2)n[nH]1`: the Potency result was “inactive”.
In the case of `O=C1Nc2ccc(Cl)cc2[C@@](C#CC2CC2)(C(F)(F)F)O1`, the Potency result was “inactive”.
As to `CC1=C(/C=C/C(C)=C/C=C/C(C)=C/C(=O)Nc2ccc(O)cc2)C(C)(C)CCC1`, the Potency was 28 µM (active) and 21.1 µM (active).
Next, `CC(C)(c1cc(Br)c(O)c(Br)c1)c1cc(Br)c(O)c(Br)c1`: “inactive”.
As for `CS(C)(=O)=O`, the Potency entry was “inactive”.
As to `CC(COC(=O)c1ccccc1)OC(=O)c1ccccc1` (stereo not given), the Potency result is “inactive”.
Regarding `Nc1ncnc2c1ncn2[C@@H]1O[C@H](COP(=O)(O)O)[C@@H](O)[C@H]1O`, the Potency result is “inactive”.
As to `CCN(CC)CCSC(=O)C(c1ccccc1)c1ccccc1`, the Potency entry was “inactive”.
For `ClC/C=C\CCl`, the Potency result was “inactive”.
For `CO[C@H]1C=CO[C@@]2(C)Oc3c(C)c(O)c4c(O)c(cc(O)c4c3C2=O)NC(=O)/C(C)=C\C=C/[C@H](C)[C@H](O)[C@@H](C)[C@@H](O)[C@@H](C)[C@H](OC(C)=O)[C@@H]1C`, the Potency is 15.5 µM (active).
Take `OCCCS`: the Potency entry is “inactive”.
In the case of `OCCC(O)CO` (stereo not given), the Potency result was “inactive”.
As to `CCO[Si](C)(C)OCC`, the Potency entry was “inactive”.
Take `CCOC(/C=C(\C)CCC=C(C)C)OCC`: the Potency entry was “inactive”.
For `CC1CCCNC1` (stereo not given), the Potency was 42.4 µM (active).
Next, `c1cc(OCC2CO2)cc(OCC2CO2)c1` (stereo not given): 60.6 µM (active); `CCCCCCC(C)OC(=O)COc1nc(F)c(Cl)c(N)c1Cl` (stereo not given): “inactive”; `O=C1NC2CCCCN2C12CCN(CCCN1c3ccccc3CCc3ccc(Cl)cc31)CC2` (stereo not given): 29.8 µM (active).
With `CNC(=S)NN`, the Potency is 17.2 µM (active).
On to `CCCCCCCC(=O)OCC`, for which the Potency result is “inactive”.
With `CC(C)=CCCC(C)O` (stereo not given), the Potency entry is “inactive”.
`C(=C/c1ccccc1)/c1ccccc1`: the Potency result was “inactive”.
On to `CC(C)CCOCCC(C)C`, for which the Potency result is “inactive”.
For the molecule `Cc1cccc(C)n1`, the Potency result was “inactive”.
With `Cc1oc(-c2ccccc2)nc1CCOc1ccc(C[C@H](Nc2ccccc2C(=O)c2ccccc2)C(=O)O)cc1`, the Potency is 48.6 µM (active).
As for `CC(=O)OC(OC(C)=O)c1ccc([N+](=O)[O-])o1`, the Potency was 24.8 µM (active).
Take `OCCN1CN(CCO)CN(CCO)C1`: the Potency result was “inactive”.
Take `CCN(CC)c1cccc(C)c1`: the Potency entry was “inactive”.
Next, `NC(=O)C(=O)N/N=C/c1ccc([N+](=O)[O-])o1`: “inactive”; `CCCCCCCCCCCCCc1ccccc1`: “inactive”; `C/C=C/C(=O)C1=C(C)CCCC1(C)C`: “inactive”.
In the case of `OCCCCl`, the Potency entry was “inactive”.
With `C=CC(=O)OCCOCC(CC)(COCCOC(=O)C=C)COCCOC(=O)C=C`, the Potency was 7.14 µM (active).
With `C=CC(C)(CCC=C(C)C)OC(=O)/C=C/c1ccccc1` (stereo not given), the Potency result was “inactive”.
As for `Cc1cc(Nc2ccc(O)cc2)ccc1N`, the Potency was 24.2 µM (active).
As for `O=Cc1ccc(F)cc1`, the Potency result was “inactive”.
